Broadly, the % Inhibition is the change of the read-out against control, counted positive when it falls.

We go through 24 molecules from ChEMBL document CHEMBL4888484, “Replenishing the malaria drug discovery pipeline: Screening and hit evaluation of the MMV Hit Generation Library 1 (HGL1) against asexual blood stage Plasmodium falciparum ,using a nano luciferase reporter read-out” (2022).

About 540 (0.36%) of roughly 150,000 compounds showed an effect of 50% or more. The full list was thinned out, with strong results kept by preference.

For this assay, the system named is Plasmodium falciparum. The assay is described as follows: Primary screen in NF54 nanoGlo assay, in single point, at 2uM, 72h; a lower Z score goes with more inhibition. In kind it is functional, Erythrocyte. The note with it: timepoint 72 hour.
In the case of `Fc1ccc(COc2cccc(CNCCN3CCOCC3)c2)cc1`, the “% Inhibition” value is on record as 33% and the Z score stood at 1.13.
The matching figures for `C[C@H](NC(=O)c1cc(C(F)(F)F)n[nH]1)c1n[nH]c(N)n1`: -2% and 0.47.
For `CCCNS(=O)(=O)c1ccc(C(=O)N2C[C@H]3CC[C@@H](C2)N(C)C3)cc1`, in that order: -7% and 1.2.
For `O=C1CC[C@H](C(=O)N2CCCCO2)CN1CCN1CCOCC1`, in that order: -15% and 1.87.
`CC(C)C(=O)N[C@@H](N1CCCCCC1)C(Cl)(Cl)Cl`: the “% Inhibition” value worked out at -15% and the Z score is listed as 2.02.
The matching figures for `COCCCCC(=O)N1CCC[C@H](N)[C@@H]1c1ccccc1OC`: 4% and -0.43.
Turning to `CCc1nc2c(c(OC3CCN(C(=O)c4ccn(CC)n4)CC3)n1)CCOCC2`, the “% Inhibition” value is on record as -11% and the Z score is recorded as 1.12.
For `COc1ccccc1C(C)(C)c1noc([C@@]2(C)CCNC(=O)C2)n1`, in that order: -3% and 0.4.
For `C[C@@H](O)[C@@H]1NC(=O)[C@@H](Cc2c[nH]c3ccccc23)NC1=O`, in that order: 5% and -1.07.
With `C[C@@H](C(=O)Nc1ccc(F)cc1)N1CCC(NS(=O)(=O)c2cccs2)CC1`, the “% Inhibition” value is 32% and the Z score is given as -3.04.
The matching figures for `Cn1c(-c2ccc(Br)cc2)c[n+](CC(=O)c2ccc(Br)cc2)c1N`: 41% and 0.35.
For `CCc1ccccc1C(=O)OCc1nccn1C`, in that order: -3% and 0.26.
In the case of `CN(C)c1ccccc1NC(=O)Cn1ccc(=O)[nH]c1=O`, the “% Inhibition” value is -5% and the Z score is reported as 0.92.
The matching figures for `Cc1noc2ncnc(N3CCCC3CC(O)c3cnn(C)c3)c12` (stereo not drawn): 4% and -0.69.
For `C[C@@]1(C(=O)N2CCN(c3ccccc3F)CC2)Oc2ccccc2NC1=O`, in that order: 1% and -0.16.
Take `COc1cc(C(c2c(C)n(C)n(-c3ccccc3)c2=O)c2c(C)n(C)n(-c3ccccc3)c2=O)c(Br)c(Br)c1OCc1ccccc1`: the “% Inhibition” value is reported as 35% and the Z score is listed as -0.45.
For `Cc1ccc2c(c1)c1c(n2S(=O)(=O)c2ccc(C(C)(C)C)cc2)CCCN(C)C1`, in that order: 67% and -13.88.
Take `COc1ccc([C@@H]2N(c3ccc(Cl)cc3)OC(=O)N2c2ccccc2)cc1`: the “% Inhibition” value worked out at 1% and the Z score is on record as -0.09.
For `COc1ccc(CNC(=O)CCc2c(C)nn(-c3ccc4nnc(C)n4n3)c2C)c(OC)c1`, in that order: 5% and -0.63.
The matching figures for `CC(C)c1cc(NCCCn2ccnn2)nc(N)n1`: -5% and 0.75.
For `O=C(COc1ccc(Cl)cc1)NC1CCN(Cc2ccccc2)CC1`, in that order: -10% and 0.93.
With `CC[C@H](C)N(CC(=O)N(CCOC)Cc1cccn1Cc1ccccc1)C(=O)c1ccco1`, the “% Inhibition” value is given as -8% and the Z score was found to be 1.33.
The matching figures for `CCN(C)C1(CNC(=O)c2ccc(-c3cc(F)ccc3O)cc2)CCCC1`: 55% and -0.99.
In the case of `CCN(Cc1csc(C)n1)C[C@H]1CCCCO1`, the “% Inhibition” value is 2% and the Z score came out at -0.27.
